# Source: PubChem BioAssay
# The source made the active and inactive calls. The rule behind the calls is not given here.
# Tested on: Aerobactin synthetase IucA (Klebsiella pneumoniae hvKP1)
# Experiment: Biochemical IucA enzyme inhibition primary screen of the Spectrum library (AID 1346200);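 note: 100% = wells without compound and 0% = wells lacking enzyme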
# Details: malachite green pyrophosphate, A620, at 8 µM, hits give low values
row,SMILES,activity remaining
1,C=CC(C1=CC(=O)C(OC)=CC1=O)c1ccc(OC)cc1 (stereo not given),109% (inactive)
2,CN1CCN(CCC=C2c3ccccc3Sc3ccc(S(=O)(=O)N(C)C)cc32)CC1,116% (inactive)
3,C=C(C)C1Cc2c(ccc(C(=O)O)c2O)O1 (stereo not given),120% (inactive)
4,CN1CCC(OC(c2ccccc2)c2ccccc2)CC1,108% (inactive)
5,COc1ccc(CC(=O)c2ccc(O)cc2O)cc1,111% (inactive)
6,CNCCc1ccccn1,114% (inactive)
7,CCN1CCN(C(=O)NC(C(=O)NC2C(=O)N3C(C(=O)O)=C(CSc4nnnn4C)CSC23)c2ccc(O)cc2)C(=O)C1=O (stereo not given),125% (inactive)
8,COc1ccc(C(=O)c2ccccc2O)c(O)c1,107% (inactive)
9,CC1(C)C2CC[C@]3(C)C(C(=O)C=C4[C@H]5C[C@@](C)(C(=O)O)CC[C@]5(C)CC[C@]43C)[C@@]2(C)CC[C@@H]1O (stereo not given in full),109% (inactive)
10,COc1ccc2c(c1)OC/C(=C\c1ccc(OC)c(O)c1)C2=O,120% (inactive)
11,COc1c(-c2coc3cc4c(cc3c2=O)CC(OC(C)=O)C(C)(C)O4)ccc2c1C=CC(C)(C)O2 (stereo not given),103% (inactive)
12,CC(=O)CC(=O)CCC(=O)O,102% (inactive)
13,CCOC(=O)n1ccn(C)c1=S,127% (inactive)
14,COc1cc(O)c(C(C)=O)c(OC)c1,104% (inactive)
15,C[C@]12CCC3c4ccc(O)cc4CCC3C1CC[C@@H]2OC(=O)CCC1CCCC1 (stereo not given in full),124% (inactive)
16,CC1(C)CC[C@]2(C(=O)O)CC[C@]3(C)C(=CCC4[C@@]5(C)CC[C@H](O)C(C)(C)C5[C@H](O)C[C@]43C)C2C1 (stereo not given in full),76.1% (inactive)
17,CCCCCCCCCCCCC[N+](C)(C)Cc1ccccc1,104% (inactive)
18,COc1ccc(-c2c(O)c3c(OC)c4c(cc3oc2=O)OC(C)(C)CC4)cc1,99.1% (inactive)
19,CCOc1ccc(C(=O)c2ccc(O)c(O)c2O)cc1,110% (inactive)
20,O=C(Oc1ccccc1C(=O)O)c1ccccc1O,115% (inactive)

row,SMILES,activity remaining
1,C1CCC(C(CC2CCCCN2)C2CCCCC2)CC1 (stereo not given),103% (inactive)
2,C1CNCCN1,120% (inactive)
3,Cc1ccc(C(C)C)cc2c(C)ccc1-2,121% (inactive)
4,CCC(C(=O)O)c1ccccc1 (stereo not given),123% (inactive)
5,CC(=O)O[C@]1(C(C)=O)CCC2C3C=C(Cl)C4=CC(=O)CC[C@]4(C)C3CC[C@@]21C (stereo not given in full),130% (inactive)
6,Nc1ccc(C(=O)Oc2ccccc2)c(O)c1,114% (inactive)
7,NC(=O)NC1NC(=O)NC1=O (stereo not given),113% (inactive)
8,Oc1ccc(Cl)cc1Cc1cc(Cl)ccc1O,108% (inactive)
9,CCn1cc(C(=O)O)c(=O)c2cnc(N3CCNCC3)nc21,101% (inactive)
10,C[C@H]1CC2C([C@@H](O)C[C@@]3(C)C2CC[C@]3(O)C(=O)COC(=O)CCC(=O)O)[C@@]2(C)C=CC(=O)C=C12 (stereo not given in full),91.3% (inactive)
11,CC[C@]1(O)CC2CN(CCc3c([nH]c4ccccc34)[C@@](C(=O)OC)(c3cc4c(cc3OC)N(C=O)[C@H]3[C@@](O)(C(=O)OC)[C@H](OC(C)=O)[C@]5(CC)C=CCN6CC[C@]43[C@@H]65)C2)C1 (stereo not given in full),82.4% (inactive)
12,COc1ccc(-c2coc3cc(O)cc(O)c3c2=O)cc1,98.7% (inactive)
13,C=C1C[C@]23C[C@@]1(O)CC[C@H]2[C@@]12C=C[C@H](O)C(C)(C(=O)O1)[C@H]2[C@@H]3C(=O)O,121% (inactive)
14,COc1ccc(-c2cc(=O)c3c(O)c(OC)c(O[C@H]4O[C@H](CO[C@@H]5O[C@@H](C)[C@H](O)[C@@H](O)[C@H]5O)[C@@H](O)[C@H](O)[C@H]4O)cc3o2)cc1,109% (inactive)
15,CC1(O)CC2C(CC1O)C2(C)C (stereo not given),125% (inactive)
16,CCCc1c(OCCCCc2nn[nH]n2)ccc(C(C)=O)c1O,112% (inactive)
17,COC(=O)CCC(C)C1CCC2C3CC[C@@H]4C[C@H](O)CC[C@]4(C)C3C[C@H](O)[C@]12C (stereo not given in full),120% (inactive)
18,NCC1CCCCC1CC(=O)O (stereo not given),98.9% (inactive)
19,C=CCSCC=C,109% (inactive)
20,COc1ccc(-c2cc(=O)c3ccccc3o2)cc1OC,109% (inactive)
